Source: the supplement of paper PMC7366291
Structures can show the parent of a compound that is named as a salt. ± gives the standard deviation of the averaged measurements.

system: Danio rerio Tg(wt1b:EGFP) embryo, pronephros; assay: fraction of imaged embryos annotated as normal kidney; higher = less nephrotoxic; extreme values may be limits of the assay; conditions: 25 µM; exposure: 24-48 hpf
Method in brief: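 Zebrafish embryos carrying Tg(wt1b:EGFP) were dechorionated and exposed to 25 μM compound (0.5% DMSO) between 24 and 48 hpf at 28.5°C. Their pronephroi were imaged by widefield fluorescence, and each embryo was classed by hand from maximum projections. The measure is the fraction of embryos per treatment falling in the normal-kidney category.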

| SMILES | fraction of imaged embryos annotated as normal kidney |
| --- | --- |
| O=C(O)Cc1sc(-c2ccccc2)nc1-c1ccc(Cl)cc1 [Fentiazac] | 0 |
| CCCCOc1cc(C(=O)NCCN(CC)CC)c2ccccc2n1 [Dibucaine] | 0.917 |
| CCCCc1nc(Cl)c(CO)n1Cc1ccc(-c2ccccc2-c2nnn[nH]2)cc1 [Losartan] | 0.75 |
| CCCCNC(=O)NS(=O)(=O)c1ccc(C)cc1 [Tolbutamide] | 0.833 |
| COC(c1ccccc1)(c1ccccc1)[C@H](Oc1nc(C)cc(C)n1)C(=O)O [Ambrisentan] | 0.833 |
| CCS(=O)(=O)CCn1c([N+](=O)[O-])cnc1C [Tinidazole] | 0.833 |
| Clc1ccccc1CN1CCc2sccc2C1 [Ticlopidine hydrochloride] | 0.833 |
| CC(CCc1ccccc1)NCC(O)c1ccc(O)c(C(N)=O)c1 (centres undefined) [Labetalol hydrochloride] | 0.917 |
| C[N+](C)(CCOc1ccccc1)Cc1ccccc1.O=C([O-])c1cc2ccccc2cc1O [Bephenium hydroxynaphthoate] | 0.583 |
| O=C(c1ccc(OCCN2CCCCC2)cc1)c1c(-c2ccc(O)cc2)sc2cc(O)ccc12 [Raloxifene hydrochloride] | 0.917 |
| C[C@]12CCC(=O)C=C1C=C[C@@H]1[C@@H]2CC[C@@]2(C)[C@H]1CC[C@@]21CCC(=O)O1 [Canrenone] | 0.818 |
| Clc1ccc(COC(Cn2ccnc2)c2ccc(Cl)cc2Cl)c(Cl)c1 (centres undefined) [Miconazole] | 0.0909 |
| CC[C@H]1OC(=O)[C@H](C)[C@@H](O[C@H]2C[C@@](C)(OC)[C@@H](O)[C@H](C)O2)[C@H](C)[C@@H](O[C@@H]2O[C@H](C)C[C@H](N(C)C)[C@H]2O)[C@](C)(O)C[C@@H](C)CN(C)[C@H](C)[C@@H](O)[C@]1(C)O [Azithromycin] | 1 |
| COc1cc2c(cc1OC)C(=O)C(CC1CCN(Cc3ccccc3)CC1)C2 (centres undefined) [Donepezil hydrochloride] | 0.833 |
| CC(=O)CCCCn1c(=O)c2c(ncn2C)n(C)c1=O [Pentoxifylline] | 0.583 |
| C[C@]12CC[C@H]3C(=CCc4cc(O)ccc43)[C@@H]1CCC2=O [Equilin] | 0.25 |
| CCn1cc(C(=O)O)c(=O)c2cnc(N3CCCC3)nc21 [Piromidic acid] | 0.9 |
| Cc1cc(N)c2ccccc2[n+]1CCCCCCCCCC[n+]1c(C)cc(N)c2ccccc21 [Dequalinium dichloride] | 0.75 |
| Nc1nc(F)nc2c1ncn2[C@@H]1O[C@H](CO)[C@@H](O)[C@@H]1O [Fludarabine] | 1 |
| CC(C)NCC(O)COc1cccc2[nH]ccc12 (centres undefined) [Pindolol] | 0.909 |
| CC(=O)N(CC(O)CN(C(C)=O)c1c(I)c(C(=O)NCC(O)CO)c(I)c(C(=O)NCC(O)CO)c1I)c1c(I)c(C(=O)NCC(O)CO)c(I)c(C(=O)NCC(O)CO)c1I (centres undefined) [Iodixanol] | 0.917 |
| N/C(=N\C(=O)c1nc(Cl)c(N)nc1N)NCc1ccccc1 [Benzamil hydrochloride] | 0.917 |
| CC(C)[C@H]1CC[C@H](C(=O)N[C@H](Cc2ccccc2)C(=O)O)CC1 [Nateglinide] | 1 |
| NC(CO)C(=O)NNCc1ccc(O)c(O)c1O (centres undefined) [Benserazide hydrochloride] | 0.667 |
| Cc1cc(/C=C/c2ccc3cc(N(C)C)ccc3[n+]2C)c(C)n1-c1ccccc1 [Pyrvinium pamoate] | 0.833 |
| Cc1cnc(C(=O)NCCc2ccc(S(=O)(=O)NC(=O)NC3CCCCC3)cc2)cn1 [Glipizide] | 0.833 |
| C=C1c2c(Cl)ccc(O)c2C(=O)C2=C(O)[C@]3(O)C(=O)C(C(N)=O)=C(O)[C@@H](N(C)C)[C@@H]3[C@@H](O)[C@H]12.O=C(O)c1cc(S(=O)(=O)O)ccc1O [Meclocycline sulfosalicylate] | 0.917 |
| CN1CCC[C@@H]1CCO[C@](C)(c1ccccc1)c1ccc(Cl)cc1 [Clemastine fumarate] | 0.818 |
| CCCCN(CCCC)CCC(O)c1cc2c(Cl)cc(Cl)cc2c2cc(C(F)(F)F)ccc12 (centres undefined) [Halofantrine hydrochloride] | 0 |

system: Danio rerio Tg(wt1b:EGFP) embryo, pronephros; assay: pronephric angle neck segment to proximal convoluted tubule (mean of left and right), fold change vs DMSO control; higher = larger pronephric angle; conditions: 25 µM; exposure: 24-48 hpf
Method in brief: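 Dechorionated Tg(wt1b:EGFP) zebrafish embryos were kept from 24 to 48 hpf at 28.5°C in HEPES-buffered E3 containing 0.003% PTU, 0.5% DMSO and 25 μM compound. The pronephroi were then imaged from the dorsal side in agarose-filled 96-well plates at 470 nm with 10 z-slices, and 16 reference points were placed by hand on maximum projections in Fiji so that a macro could calculate distances and angles. Values lying more than 2 SD from the mean of a feature were discarded. Every feature is given as a fold change against the mean of DMSO-treated embryos from the same day.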

| SMILES | pronephric angle neck segment |
| --- | --- |
| CCN(CC)CCNC(=O)COc1ccc(OC)cc1 [Mefexamide hydrochloride] | 1.07 ± 0.086 |
| COc1ccc2c(c1)N(C[C@H](C)CN(C)C)c1ccccc1S2 [Methotrimeprazine maleat salt] | 1.02 ± 0.016 |
| CCN(CC)CCNC(=O)c1cc(Br)c(N)cc1OC [Bromopride] | 1.02 ± 0.036 |
| Cc1cccc(CN2CCN(C(c3ccccc3)c3ccc(Cl)cc3)CC2)c1 (centres undefined) [Meclozine dihydrochloride] | 1.03 ± 0.073 |
| CCN(CC)CC#CCOC(=O)C(O)(c1ccccc1)C1CCCCC1 (centres undefined) [Oxybutynin chloride] | 0.985 ± 0.028 |
| CN(C)CCCSC(=N)N [Dimaprit dihydrochloride] | 1 ± 0.022 |
| Cc1cc(-n2c(=O)[nH]c(=O)n(C)c2=O)ccc1Oc1ccc(SC(F)(F)F)cc1 [Toltrazuril] | 1.09 ± 0.045 |
| CCOC(=O)[N-]c1c[n+](N2CCOCC2)no1 [Molsidomine] | 0.982 ± 0.013 |
| O=C1CN(/N=C/c2ccc(-c3ccc([N+](=O)[O-])cc3)o2)C(=O)N1 [Dantrolene sodium salt] | 1.02 ± 0.016 |
| CC[C@H]1OC(=O)C[C@@H](O)[C@H](C)[C@@H](O[C@@H]2O[C@H](C)[C@@H](O[C@H]3C[C@@](C)(O)[C@@H](O)[C@H](C)O3)[C@H](N(C)C)[C@H]2O)[C@@H](CC=O)C[C@@H](C)C(=O)/C=C/C(C)=C/[C@@H]1CO[C@@H]1O[C@H](C)[C@@H](O)[C@@H](OC)[C@H]1OC [Tylosin] | 1.005 ± 0.0099 |
| CN(C)CCOC(c1ccccc1)c1ccccc1.Cn1c(=O)c2[nH]c(Cl)nc2n(C)c1=O [Dimenhydrinate] | 1.029 ± 0.0072 |
| O=C(O)Cc1sc(-c2ccccc2)nc1-c1ccc(Cl)cc1 [Fentiazac] | 1.75 ± 0.059 |
| CCCCOc1cc(C(=O)NCCN(CC)CC)c2ccccc2n1 [Dibucaine] | 1.007 ± 0.0089 |
| CCCCc1nc(Cl)c(CO)n1Cc1ccc(-c2ccccc2-c2nnn[nH]2)cc1 [Losartan] | 1.04 ± 0.044 |
| CCCCNC(=O)NS(=O)(=O)c1ccc(C)cc1 [Tolbutamide] | 1.04 ± 0.023 |
| COC(c1ccccc1)(c1ccccc1)[C@H](Oc1nc(C)cc(C)n1)C(=O)O [Ambrisentan] | 1.09 ± 0.018 |
| CCS(=O)(=O)CCn1c([N+](=O)[O-])cnc1C [Tinidazole] | 1.02 ± 0.037 |
| Clc1ccccc1CN1CCc2sccc2C1 [Ticlopidine hydrochloride] | 1.008 ± 0.0084 |
| CC(CCc1ccccc1)NCC(O)c1ccc(O)c(C(N)=O)c1 (centres undefined) [Labetalol hydrochloride] | 1.07 ± 0.069 |
| C[N+](C)(CCOc1ccccc1)Cc1ccccc1.O=C([O-])c1cc2ccccc2cc1O [Bephenium hydroxynaphthoate] | 1.17 ± 0.053 |

| SMILES | pronephric angle neck segment |
| --- | --- |
| O=C(c1ccc(OCCN2CCCCC2)cc1)c1c(-c2ccc(O)cc2)sc2cc(O)ccc12 [Raloxifene hydrochloride] | 1.01 ± 0.025 |
| C[C@]12CCC(=O)C=C1C=C[C@@H]1[C@@H]2CC[C@@]2(C)[C@H]1CC[C@@]21CCC(=O)O1 [Canrenone] | 1.07 ± 0.031 |
| Clc1ccc(COC(Cn2ccnc2)c2ccc(Cl)cc2Cl)c(Cl)c1 (centres undefined) [Miconazole] | 1.481 ± 0.012 |
| CC[C@H]1OC(=O)[C@H](C)[C@@H](O[C@H]2C[C@@](C)(OC)[C@@H](O)[C@H](C)O2)[C@H](C)[C@@H](O[C@@H]2O[C@H](C)C[C@H](N(C)C)[C@H]2O)[C@](C)(O)C[C@@H](C)CN(C)[C@H](C)[C@@H](O)[C@]1(C)O [Azithromycin] | 1.012 ± 0.0055 |
| COc1cc2c(cc1OC)C(=O)C(CC1CCN(Cc3ccccc3)CC1)C2 (centres undefined) [Donepezil hydrochloride] | 0.9843 ± 0.0083 |
| CC(=O)CCCCn1c(=O)c2c(ncn2C)n(C)c1=O [Pentoxifylline] | 0.752 ± 0.033 |
| C[C@]12CC[C@H]3C(=CCc4cc(O)ccc43)[C@@H]1CCC2=O [Equilin] | 1.17 ± 0.015 |
| CCn1cc(C(=O)O)c(=O)c2cnc(N3CCCC3)nc21 [Piromidic acid] | 1 ± 0.008 |
| Cc1cc(N)c2ccccc2[n+]1CCCCCCCCCC[n+]1c(C)cc(N)c2ccccc21 [Dequalinium dichloride] | 0.9864 ± 0.0034 |
| Nc1nc(F)nc2c1ncn2[C@@H]1O[C@H](CO)[C@@H](O)[C@@H]1O [Fludarabine] | 0.975 ± 0.025 |
| CC(C)NCC(O)COc1cccc2[nH]ccc12 (centres undefined) [Pindolol] | 0.984 ± 0.025 |
| CC(=O)N(CC(O)CN(C(C)=O)c1c(I)c(C(=O)NCC(O)CO)c(I)c(C(=O)NCC(O)CO)c1I)c1c(I)c(C(=O)NCC(O)CO)c(I)c(C(=O)NCC(O)CO)c1I (centres undefined) [Iodixanol] | 1 ± 0.048 |
| N/C(=N\C(=O)c1nc(Cl)c(N)nc1N)NCc1ccccc1 [Benzamil hydrochloride] | 0.98 ± 0.018 |
| CC(C)[C@H]1CC[C@H](C(=O)N[C@H](Cc2ccccc2)C(=O)O)CC1 [Nateglinide] | 1.08 ± 0.024 |
| NC(CO)C(=O)NNCc1ccc(O)c(O)c1O (centres undefined) [Benserazide hydrochloride] | 1.05 ± 0.039 |
| Cc1cc(/C=C/c2ccc3cc(N(C)C)ccc3[n+]2C)c(C)n1-c1ccccc1 [Pyrvinium pamoate] | 1.02 ± 0.034 |
| Cc1cnc(C(=O)NCCc2ccc(S(=O)(=O)NC(=O)NC3CCCCC3)cc2)cn1 [Glipizide] | 0.944 ± 0.021 |
| C=C1c2c(Cl)ccc(O)c2C(=O)C2=C(O)[C@]3(O)C(=O)C(C(N)=O)=C(O)[C@@H](N(C)C)[C@@H]3[C@@H](O)[C@H]12.O=C(O)c1cc(S(=O)(=O)O)ccc1O [Meclocycline sulfosalicylate] | 0.9562 ± 0.0078 |
| CN1CCC[C@@H]1CCO[C@](C)(c1ccccc1)c1ccc(Cl)cc1 [Clemastine fumarate] | 0.9686 ± 0.0025 |
| CCCCN(CCCC)CCC(O)c1cc2c(Cl)cc(Cl)cc2c2cc(C(F)(F)F)ccc12 (centres undefined) [Halofantrine hydrochloride] | 1.32 ± 0.061 |
